Where a name gives a salt, the structure may show the parent alone.

This experiment deals with S. cerevisiae BY4741 (wild-type), vegetative growth in YPD. The experiment is described as follows: growth sensitivity score (doubling time z-score vs DMSO controls); higher = slower growth, strongly negative scores also mark growth inhibition (complete suppression), active = hit call of the paper. The essentials: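 Yeast (Saccharomyces cerevisiae BY4741 and AD1-9) was grown in rich medium in microtiter plates from a starting OD600 of 0.065, with optical density read every 15 min over 24 hours. The growth sensitivity score was the difference between compound and solvent-only means, divided by the solvent-only standard deviation. Every experiment had eight solvent-only wells.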
Take `CC(C)Oc1ccc2c(=O)c(-c3ccccc3)coc2c1` [Ipriflavone] (stock concentration (mM, diluted 1:100): 10): the growth sensitivity score is -0.15 (inactive).

Consider `CCOC(=O)c1ccc(OC(=O)CCCCCNC(=N)N)cc1` [Gabexate mesylate] (stock concentration (mM, diluted 1:100): 7.7), for which the growth sensitivity score was 1.03 (inactive).

`Cc1cc2c(s1)Nc1ccccc1N=C2N1CCN(C)CC1` [Olanzapine] (stock concentration (mM, diluted 1:100): 9.9): the growth sensitivity score is -0.76 (inactive).

For `CN1[C@@H]2CC[C@H]1C[C@@H](OC(=O)c1c[nH]c3ccccc13)C2` [Tropisetron hydrochloride] (stock concentration (mM, diluted 1:100): 7.7), the growth sensitivity score is -0.89 (inactive).

With `Oc1ccc(/C=C/c2cc(O)cc(O)c2)cc1` [Resveratrol] (stock concentration (mM, diluted 1:100): 10), the growth sensitivity score was -0.21 (inactive).

As for `Nc1ncnc2c1ncn2[C@@H]1O[C@H](CO)C[C@@H]1O` [3-Deoxydenosine] (stock concentration (mM, diluted 1:100): 10), the growth sensitivity score was 1.06 (inactive).

In the case of `N#Cc1ccc(C(c2ccc(C#N)cc2)n2cncn2)cc1` [Letrozol] (stock concentration (mM, diluted 1:100): 10), the growth sensitivity score was -0.45 (inactive).

Regarding `COc1cc(C(=O)NC2CCCNC2)cc(OC)c1OC` (stereo not drawn) [Troxipide] (stock concentration (mM, diluted 1:100): 10.1), the growth sensitivity score is 0.38 (inactive).

Consider `CCC(=O)NS(=O)(=O)c1ccc(-c2c(-c3ccccc3)noc2C)cc1` [Parecoxib] (stock concentration (mM, diluted 1:100): 9.8), for which the growth sensitivity score is -0.35 (inactive).

For `NC(=O)c1cccnc1` [Nicotinamide] (stock concentration (mM, diluted 1:100): 10), the growth sensitivity score was -0.49 (inactive).

As to `CC(Oc1c(Cl)cccc1Cl)C1=NCCN1` (stereo not drawn) [Lofexidine hydrochloride] (stock concentration (mM, diluted 1:100): 10), the growth sensitivity score is 0.09 (inactive).

Turning to `CCCc1nc2c(C)cc(-c3nc4ccccc4n3C)cc2n1Cc1ccc(-c2ccccc2C(=O)O)cc1` [Telmisartan] (stock concentration (mM, diluted 1:100): 10), the growth sensitivity score was 85.7 (active).

Take `NNCCc1ccccc1` [Phenelzine sulfate salt] (stock concentration (mM, diluted 1:100): 10): the growth sensitivity score was 0.3 (inactive).

As to `CN1CCCCC1CCN1c2ccccc2Sc2ccc([S+](C)[O-])cc21` (stereo not drawn) [Mesoridazine] (stock concentration (mM, diluted 1:100): 10), the growth sensitivity score is 66 (active).

Regarding `CC(C)NCC(O)COc1ccc(COCCOC(C)C)cc1` (stereo not drawn) [Bisoprolol fumarate] (stock concentration (mM, diluted 1:100): 8.5), the growth sensitivity score was 0.65 (inactive).

In the case of `CC#C[C@]1(O)CC[C@H]2[C@@H]3CCC4=CC(=O)CCC4=C3[C@@H](c3ccc(N(C)C)cc3)C[C@@]21C` [Mifepristone] (stock concentration (mM, diluted 1:100): 10), the growth sensitivity score was -2.51.

Take `Cc1ccnc2c1NC(=O)c1cccnc1N2C1CC1` [Viramune] (stock concentration (mM, diluted 1:100): 10): the growth sensitivity score was -1.29 (inactive).

As for `CCCc1c(OCCCCc2nnn[nH]2)ccc(C(C)=O)c1O` (stock concentration (mM, diluted 1:100): 10), the growth sensitivity score is 1.14 (inactive).

On to `COc1ccc(-c2cc(=O)c3c(OC)c(OC)c(OC)c(OC)c3o2)cc1OC` [Nobiletin] (stock concentration (mM, diluted 1:100): 10), for which the growth sensitivity score was 4.43 (active).

On to `COc1cc2nc(N3CCN(C(=O)c4ccco4)CC3)nc(N)c2cc1OC` [Prazosin] (stock concentration (mM, diluted 1:100): 10), for which the growth sensitivity score is -0.58 (inactive).

For `CC[C@H]1OC(=O)[C@H](C)[C@@H](O[C@H]2C[C@@](C)(OC)[C@@H](O)[C@H](C)O2)[C@H](C)[C@@H](O[C@@H]2O[C@H](C)C[C@H](N(C)C)[C@H]2O)[C@](C)(OC)C[C@@H](C)C(=O)[C@H](C)[C@@H](O)[C@]1(C)O` [Clarithromycin] (stock concentration (mM, diluted 1:100): 10), the growth sensitivity score was 1.37 (inactive).

With `Cn1nnc2c(C(N)=O)ncn2c1=O` [Temozolomide] (stock concentration (mM, diluted 1:100): 10), the growth sensitivity score was 1.92 (inactive).

For `Cc1ncc([N+](=O)[O-])n1CCO` [Metronidazole] (stock concentration (mM, diluted 1:100): 10), the growth sensitivity score was -0.2 (inactive).

`Oc1ccc(C2CNCCc3c2cc(O)c(O)c3Cl)cc1` (stereo not drawn) [Fenoldopam mesylate] (stock concentration (mM, diluted 1:100): 7.7): the growth sensitivity score is -0.74 (inactive).

Take `C[C@@H]1C[C@H]2[C@@H]3C[C@H](F)C4=CC(=O)C(Cl)=C[C@]4(C)[C@@]3(F)[C@@H](O)C[C@]2(C)[C@@]1(O)C(=O)CO` [Halometasone monohydrate] (stock concentration (mM, diluted 1:100): 10): the growth sensitivity score is -0.26 (inactive).

With `O=c1[nH]c(=O)n(C2CCCO2)cc1F` (stereo not drawn) [Ftorafur] (stock concentration (mM, diluted 1:100): 10), the growth sensitivity score is 0.14 (inactive).

As for `Clc1ccccc1CN1CCc2sccc2C1` [Ticlopidine hydrochloride] (stock concentration (mM, diluted 1:100): 8.7), the growth sensitivity score was 0.36 (inactive).

Take `COc1cc(C)c(Cc2cnc(N)nc2N)cc1OC` [Ormetoprim] (stock concentration (mM, diluted 1:100): 10): the growth sensitivity score is -1.06 (inactive).

The values are drawn from the supplement of paper PMC3414501.
